Data reported in PubChem BioAssay (EPA / NIEHS).
Some structures have more than one record in an assay (separate samples or runs), and their calls can disagree. Calls of active or inactive are those of the source. How the source made its calls: active means hit-call score of the fitted dose curve at least 0.9, where 1 is the maximum; inactive means score below 0.9.

Legend:
[1] = ATG_GLI_CIS: Attagene CIS-FACTORIAL HepG2 Assay for human Zinc Finger Protein GLI1 (AID 2282945); conditions: HepG2, Attagene cis-factorial reporter mRNA, GLI element; actives raise or lower the signal
Method in brief: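 Bidirectional curve fits relative to DMSO, using reporter mRNA levels from RT-PCR plus capillary electrophoresis. Cells were HepG2 transiently carrying cis-regulated reporter constructs, harvested 24 h after dosing.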

[2] = target: Bile acid receptor (Homo sapiens) (UniProt Q96RI1); assay: ATG_IR1_CIS: Attagene CIS-FACTORIAL HepG2 Assay for human Nuclear Receptor Subfamily 1 Group H Member 4 (NR1H4), IR1 submotif (AID 2282946); conditions: IR1 reporter transcription, actives raise or lower the signal
Method in brief: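 HepG2 cells transiently transfected with multiplexed cis-element reporter units read endogenous transcription factor activity. After 24 h compound exposure, reporter mRNA was quantified by RT-PCR, fluorescent labelling, HpaI digestion and capillary electrophoresis; bidirectional fitting versus DMSO baseline.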

[3] = ATG_GRE_CIS: Attagene CIS-FACTORIAL HepG2 Assay for human Glucocorticoid Response Elements (GRE) (AID 2282947); conditions: HepG2 GRE cis-reporter, Attagene multiplex mRNA; actives raise or lower the signal
Method in brief: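 Reporter transcripts read by RT-PCR with capillary electrophoresis fluorescence after a 24 h chemical exposure of HepG2 cells transiently transfected with multiple cis-element reporter units. Gain or loss fitted against DMSO.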

[4] = ATG_ISRE_CIS: Attagene CIS-FACTORIAL HepG2 Assay for human Interferon Regulatory Factor 1 (IRF1) binding to an Interferon-Stimulated Response Element (ISRE) (AID 2282948); conditions: HepG2 ISRE cis-reporter (Attagene), mRNA transcription readout; actives raise or lower the signal
Method in brief: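 Signal reflects induction or loss of ISRE-linked reporter mRNA in transiently transfected HepG2 cells after a 24 h treatment, detected by fluorescent RT-PCR fragments on capillary electrophoresis and normalised to DMSO.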

[5] = ATG_M_32_CIS: Attagene CIS-FACTORIAL HepG2 Assay for M32 Transcription Factor (Internal Marker) (AID 2282949); conditions: HepG2 Attagene cis-factorial M32 reporter, mRNA; actives raise or lower the signal;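 further: background control marker of the multiplexed CIS panel rather than a real target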
Method in brief: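 HepG2 human liver cells transiently transfected with cis-promoter-driven multiple reporter transcription units, dosed 24 h. Reporter mRNA quantified by RT-PCR, FAM-labelled primer extension, HpaI digest and capillary electrophoresis; bidirectional fit versus DMSO baseline.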

[6] = ATG_M_06_CIS: Attagene CIS-FACTORIAL HepG2 Assay for M06 Transcription Factor (Internal Marker) (AID 2282950); conditions: HepG2 Attagene CIS-FACTORIAL M06 internal marker reporter; actives raise or lower the signal
Method in brief: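 Cells (HepG2, transiently carrying cis-driven reporter units) receive chemical for 24 h before RNA isolation. Reporter cDNA is PCR-amplified, FAM-labelled by primer extension, HpaI-digested and sized on a capillary analyser.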

[7] = target: Hypoxia-inducible factor 1-alpha (Homo sapiens) (UniProt Q16665); assay: ATG_HIF1a_CIS: Attagene CIS-FACTORIAL HepG2 Assay for human Hypoxia Inducible Factor 1 (HIF1A) (AID 2282951); conditions: HepG2 Attagene cis-factorial HIF1a reporter transcription; actives raise or lower the signal
Method in brief: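 Measures endogenous transcription-factor activity through cis-regulated reporter mRNA in HepG2. Cells dosed 24 h; transcripts quantified by RT-PCR with 6-FAM-labelled products separated by capillary electrophoresis; DMSO serves as negative control.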

[8] = target: Hepatocyte nuclear factor 6 (Homo sapiens) (UniProt Q9UBC0); assay: ATG_HNF6_CIS: Attagene CIS-FACTORIAL HepG2 Assay for human Hepatocyte Nuclear Factor 6 (HNF6) (AID 2282952); conditions: HepG2 Attagene cis-factorial HNF6 reporter transcription; actives raise or lower the signal
Method in brief: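 Readout: fluorescent reporter-transcript fragments resolved by capillary electrophoresis after RT-PCR, reflecting endogenous factor activity in transfected HepG2. Exposure 24 h. Gain or loss of signal fitted bidirectionally against DMSO.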

[9] = ATG_MRE_CIS: Attagene CIS-FACTORIAL HepG2 Assay for human Metal Responsive Element (MRE) (AID 2282954); conditions: HepG2 MRE cis-reporter transcription, Attagene multiplex; actives raise or lower the signal
Method in brief: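 Endogenous MRE-dependent transcription read as reporter mRNA in transiently transfected human HepG2 cells at 24 h. RNA reverse-transcribed, PCR-amplified, labelled and resolved by capillary electrophoresis; gain or loss relative to DMSO.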

[10] = target: Heat shock factor protein 1 (Homo sapiens) (UniProt Q00613); assay: ATG_HSE_CIS: Attagene CIS-FACTORIAL HepG2 Assay for human Heat Shock Transcription Factor 1 (HSE) (AID 2282953); conditions: HepG2 HSE cis-reporter, Attagene RNA transcription; actives raise or lower the signal
Method in brief: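 Liver-derived HepG2 cells carry transiently introduced multiple reporter units governed by cis promoters. Reporter RNA measured 24 h post-dose through reverse transcription, PCR amplification, fluorescent labelling and capillary electrophoresis, normalised to DMSO.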

Measured: AC50

Hepatocyte nuclear factor 6 (Homo sapiens), sequence (Q9UBC0 whole entry, looked up, the tested form may be a part): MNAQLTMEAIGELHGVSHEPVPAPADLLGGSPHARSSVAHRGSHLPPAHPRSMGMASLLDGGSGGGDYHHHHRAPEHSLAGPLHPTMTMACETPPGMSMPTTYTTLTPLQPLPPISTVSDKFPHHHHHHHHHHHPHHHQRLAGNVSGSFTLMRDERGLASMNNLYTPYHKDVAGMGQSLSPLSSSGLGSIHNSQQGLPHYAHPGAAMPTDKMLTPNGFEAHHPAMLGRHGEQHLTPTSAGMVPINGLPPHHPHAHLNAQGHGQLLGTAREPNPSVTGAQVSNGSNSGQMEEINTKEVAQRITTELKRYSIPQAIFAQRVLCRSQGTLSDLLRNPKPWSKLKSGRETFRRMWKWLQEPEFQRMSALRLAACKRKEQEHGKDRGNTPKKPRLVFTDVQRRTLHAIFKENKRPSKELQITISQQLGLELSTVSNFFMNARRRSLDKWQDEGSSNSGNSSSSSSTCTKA
Bile acid receptor (Homo sapiens), sequence (Q96RI1 whole entry, looked up): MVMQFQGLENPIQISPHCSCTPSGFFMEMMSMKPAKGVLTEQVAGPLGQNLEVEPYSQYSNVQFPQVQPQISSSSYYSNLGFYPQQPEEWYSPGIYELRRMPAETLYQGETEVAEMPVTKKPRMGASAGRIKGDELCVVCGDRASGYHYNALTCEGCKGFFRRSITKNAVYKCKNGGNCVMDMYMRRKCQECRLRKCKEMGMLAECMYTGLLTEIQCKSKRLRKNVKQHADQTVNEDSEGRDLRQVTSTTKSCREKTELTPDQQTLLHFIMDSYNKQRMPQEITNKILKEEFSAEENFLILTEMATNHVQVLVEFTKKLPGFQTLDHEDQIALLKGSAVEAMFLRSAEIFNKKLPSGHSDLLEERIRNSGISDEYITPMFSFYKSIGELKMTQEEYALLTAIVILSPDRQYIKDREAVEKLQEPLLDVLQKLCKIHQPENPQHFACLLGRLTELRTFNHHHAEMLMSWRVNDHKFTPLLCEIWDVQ
Heat shock factor protein 1 (Homo sapiens), sequence (Q00613 whole entry, looked up): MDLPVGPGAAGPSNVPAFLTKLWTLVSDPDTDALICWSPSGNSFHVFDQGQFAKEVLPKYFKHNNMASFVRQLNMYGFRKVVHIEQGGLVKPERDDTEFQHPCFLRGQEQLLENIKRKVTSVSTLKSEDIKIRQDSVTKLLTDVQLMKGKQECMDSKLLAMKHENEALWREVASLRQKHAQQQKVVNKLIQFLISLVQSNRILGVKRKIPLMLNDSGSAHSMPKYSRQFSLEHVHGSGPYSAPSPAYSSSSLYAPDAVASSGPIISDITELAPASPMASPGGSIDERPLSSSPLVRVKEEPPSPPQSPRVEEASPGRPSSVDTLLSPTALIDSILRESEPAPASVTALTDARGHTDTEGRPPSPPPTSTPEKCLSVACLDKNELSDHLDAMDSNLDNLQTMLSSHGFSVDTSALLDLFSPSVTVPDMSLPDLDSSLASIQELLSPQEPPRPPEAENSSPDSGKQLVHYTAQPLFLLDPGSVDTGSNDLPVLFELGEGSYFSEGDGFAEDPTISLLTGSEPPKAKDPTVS
Hypoxia-inducible factor 1-alpha (Homo sapiens), sequence (Q16665 whole entry, looked up): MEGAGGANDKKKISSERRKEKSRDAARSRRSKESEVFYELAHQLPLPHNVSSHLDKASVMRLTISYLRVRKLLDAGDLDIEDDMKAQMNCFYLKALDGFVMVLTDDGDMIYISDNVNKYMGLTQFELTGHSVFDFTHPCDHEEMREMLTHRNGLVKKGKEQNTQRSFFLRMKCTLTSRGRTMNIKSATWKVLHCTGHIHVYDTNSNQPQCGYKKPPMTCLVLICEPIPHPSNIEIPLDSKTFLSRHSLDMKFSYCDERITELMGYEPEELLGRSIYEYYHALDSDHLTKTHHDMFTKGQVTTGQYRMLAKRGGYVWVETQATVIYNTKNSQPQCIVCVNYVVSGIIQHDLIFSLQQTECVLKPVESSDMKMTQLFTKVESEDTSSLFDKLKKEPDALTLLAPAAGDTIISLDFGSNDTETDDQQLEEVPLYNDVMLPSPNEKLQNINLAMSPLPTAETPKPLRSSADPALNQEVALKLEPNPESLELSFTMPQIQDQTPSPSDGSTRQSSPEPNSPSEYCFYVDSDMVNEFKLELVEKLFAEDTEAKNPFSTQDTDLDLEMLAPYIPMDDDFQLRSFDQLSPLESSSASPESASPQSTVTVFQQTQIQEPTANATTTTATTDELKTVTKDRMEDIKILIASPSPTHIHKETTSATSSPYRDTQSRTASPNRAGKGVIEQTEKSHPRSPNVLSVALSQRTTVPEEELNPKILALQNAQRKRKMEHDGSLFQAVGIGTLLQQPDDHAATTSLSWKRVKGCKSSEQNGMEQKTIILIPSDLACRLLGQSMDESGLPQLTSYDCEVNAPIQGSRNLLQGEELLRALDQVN

NCC(F)(F)C(F)(F)C(F)(F)C(F)(F)F
inactive: [1] | [2] | [3] | [4] | [5] | [6] | [7] | [8] | [9]

O=C(Cl)C(F)(F)C(F)(F)C(F)(F)C(=O)Cl
inactive: [1] | [2] | [3] | [4] | [5] | [6] | [7] | [8] | [10] | [9]

c1ccc2cc3ccccc3cc2c1
inactive: [1] | [2] | [3] | [5] | [6] | [7] | [8] | [9]

O=S(=O)(O)CCC(F)(F)C(F)(F)C(F)(F)C(F)(F)C(F)(F)C(F)(F)F
inactive: [1] | [2] | [3] | [5] | [6] | [7] | [8] | [9]

CCCCCOC(C)=O
inactive: [1] | [2] | [3] | [4] | [5] | [6] | [7] | [8] | [9]

COc1cc(C(C)C)c2c(c1)S(=O)(=O)N(COc1cc(=O)n3cccc(OCCN4CCCCC4)c3n1)C2=O
inactive: [1] | [2] | [5]
active: [3] 4.22 µM | [4] 5.08 µM | [6] 12.3 µM | [7] 5.04 µM | [8] 13.9 µM | [10] 2.75 µM | [9] 9.28 µM

C[C@@H](Oc1ccc(CNC(=O)c2cccnc2Oc2ccc3c(c2)OCO3)c(F)c1)C(=O)O
inactive: [1] | [2] | [3] | [4] | [5] | [6] | [7] | [8] | [10] | [9]

O=S(=O)(O)c1ccc(N=Nc2c(O)ccc3cc(S(=O)(=O)O)ccc23)cc1
inactive: [1] | [2] | [3] | [5] | [6] | [7] | [8] | [10] | [9]

FC(F)=C(F)C(F)(F)C(F)(F)C(F)(F)C(F)(F)C(F)(F)C(F)(F)F
inactive: [1] | [2] | [3] | [5] | [6] | [7] | [8] | [10] | [9]

OC(O)(C(F)C(O)(O)C(F)(F)F)C(F)(F)F
inactive: [1] | [2] | [3] | [5] | [6] | [7] | [8] | [10] | [9]

Cc1nccn1-c1ccc(Sc2cccc(C3(C(N)=O)CCOCC3)c2)cc1
active: [2] 1.01 µM | [3] 5.85 µM | [4] 7.26 µM | [8] 7.22 µM | [9] 6.89 µM
inactive: [1] | [5] | [6] | [7]

Cc1nc(-c2ccccn2)ncc1C(=O)Nn1cc(C)c2cc(F)ccc21
active: [7] 48 µM
inactive: [1] | [2] | [3] | [4] | [5] | [6] | [8] | [9]

O=C(O)[C@H](O)[C@@H](O)C(=O)O
inactive: [1] | [2] | [3] | [4] | [5] | [6] | [8] | [10] | [9]

CC(C)CCCCCCOC(=O)C1CCCCC1C(=O)OCCCCCCC(C)C (stereo not drawn)
inactive: [1] | [2] | [3] | [5] | [6] | [7] | [8] | [9]

C=CCc1cc(S(=O)(=O)c2ccc(O)c(CC=C)c2)ccc1O
inactive: [1] | [3] | [5] | [6] | [7] | [8]
active: [2] 51.1 µM | [10] 54.7 µM | [9] 47 µM

FC(F)(F)C(F)(F)C(F)(F)C(F)(F)C(F)(F)C(F)(F)I
inactive: [1] | [2] | [3] | [4] | [5] | [6] | [7] | [8] | [10] | [9]

Nc1ccn([C@@H]2O[C@H](CO)[C@@H](O)[C@@H]2O)c(=O)n1
inactive: [1] | [2] | [3] | [5] | [6] | [7] | [8] | [9]

CCN(CC)C(=S)SSC(=S)N(CC)CC
inactive: [3] | [5] | [6]
active: [1] 153 µM | [2] 67.8 µM | [9] 148 µM

FC(F)C(F)(F)COCC1CO1 (stereo not drawn)
inactive: [1] | [2] | [3] | [5] | [6] | [7] | [8] | [9]

C[Si](C)(C)C(F)(F)C(F)(F)C(F)(F)F
inactive: [1] | [2] | [3] | [5] | [6] | [7] | [8] | [10] | [9]

NC(=O)N(O)[C@@H]1COc2cc(OCc3ccccc3)ccc21
inactive: [1] | [2] | [3] | [4] | [5] | [6] | [7] | [8] | [9]

O=C(O)c1cccc(C(=O)O)c1
inactive: [1] | [2] | [3] | [4] | [5] | [6] | [7] | [8] | [9]

FC(F)(F)COC(OCC(F)(F)F)OCC(F)(F)F
inactive: [1] | [2] | [3] | [4] | [5] | [6] | [7] | [8] | [9]

COc1cc2c(c(OC)c1OC)-c1ccc(OC)c(=O)cc1[C@@H](NC(C)=O)CC2
inactive: [1] | [3] | [4] | [5] | [6] | [8] | [9]
active: [2] 0.0925 µM | [7] 0.619 µM

S=P(N1CC1)(N1CC1)N1CC1
inactive: [1] | [2] | [3] | [5] | [6] | [7] | [8] | [10] | [9]

Cc1cccc(O)c1C
active: [2] 23.7 µM
inactive: [1] | [2] | [3] | [5] | [6] | [7] | [8] | [9]

CCCOc1ccc(S(=O)(=O)N2CCN(CC)CC2)cc1-c1nc2c(CC)n(Cc3ccccn3)nc2c(=O)[nH]1
inactive: [1] | [3] | [5] | [6] | [8]
active: [2] 100 µM | [4] 70 µM | [7] 19.8 µM | [9] 34.8 µM

OCCC(F)(F)C(F)(F)C(F)(F)C(F)(F)F
inactive: [1] | [2] | [3] | [4] | [5] | [6] | [7] | [8] | [10] | [9]

CC1(C)C(=O)N(Cl)C(=O)N1Cl
inactive: [1] | [3] | [4] | [5] | [6] | [7] | [8] | [9]

Cn1c(=O)c2[nH]cnc2n(C)c1=O
inactive: [1] | [2] | [4] | [5] | [6] | [8] | [9]

c1ccc2c(c1)-c1cccc3c1c-2cc1ccccc13
active: [7] 4.67 µM
inactive: [1] | [3] | [4] | [5] | [6] | [7] | [8] | [9]

CC(C)CC(C)O (stereo not drawn)
inactive: [1] | [2] | [5] | [6] | [7] | [8] | [10] | [9]

C[C@]12C=CC(=O)C=C1CC[C@H]1[C@@H]3C[C@@H](O)[C@](O)(C(=O)CO)[C@@]3(C)C[C@H](O)[C@@]12F
inactive: [1] | [4] | [5] | [6] | [7] | [8] | [9]
active: [3] 0.14 µM

OC[C@H]1O[C@@](CO)(O[C@H]2O[C@H](CO)[C@@H](O)[C@H](O)[C@H]2O)[C@@H](O)[C@@H]1O
inactive: [1] | [2] | [5] | [6] | [7] | [8] | [10] | [9]

OCc1ccccc1
inactive: [1] | [3] | [4] | [5] | [6] | [7] | [8] | [10] | [9]

O=S1(=O)CCCO1
inactive: [1] | [3] | [4] | [5] | [6] | [7] | [8] | [9]

O=c1[nH]cnc2c1ncn2[C@H]1CC[C@@H](CO)O1
inactive: [1] | [3] | [4] | [5] | [6] | [7] | [8] | [9]

CCCCCCCCCCCCCCCCOS(=O)(=O)O
inactive: [1] | [2] | [5] | [6] | [7] | [8]
active: [9] 25.4 µM

OCCOCCOCCO
inactive: [1] | [3] | [4] | [5] | [6] | [7] | [8] | [10] | [9]
